Data: PubChem BioAssay (NCATS)
Results filed as inconclusive are left out. Activity calls are given as the source filed them. Calls come from the whole dose curve; as a rule, active = well fitted inhibition curve with a large enough effect; inconclusive = small, poorly fitted or top-dose-only effect; inactive = flat fitted curve, though single readings scatter.

Columns and labels:
Assay in all cases: qHTS profiling for inhibitors of Plasmodium falciparum proliferation (AID 504749); note: nearly all actives have a fitted effect of over 60% in size
Settings in all cases: P. falciparum in erythrocytes, SYBR Green DNA, 72 h; series mostly up to 28.7 µM
DIV14 = system: DIV14
Procedure, shortened: (§1)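 Infected RBCs, 0.3% parasitemia/2.5% Hct final; cpd 72 h, 37 C, 5% CO2; lysis buffer with saponin/triton/SYBR Green I, o/n RT dark; FI 485/535; norm. to artemisinin (0.29 uM) and DMSO.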

DIV17 = system: DIV17
Procedure, shortened: as §1

DIV30 = system: DIV30
Procedure, shortened: as §1

Dd2 = system: Dd2
Procedure, shortened: as §1

ECU = system: ECU
Procedure, shortened: as §1

FAB9 = system: FAB9
Procedure, shortened: as §1

GB4 = system: GB4
Procedure, shortened: as §1

HB3 = system: HB3
Procedure, shortened: as §1

ICS = system: ICS
Procedure, shortened: as §1

JCK = system: JCK
Procedure, shortened: as §1

N140 = system: N140
Procedure, shortened: as §1

P93_24 = system: P93_24
Procedure, shortened: as §1

P94_40 = system: P94_40
Procedure, shortened: as §1

PAD = system: PAD
Procedure, shortened: as §1

PC15 = system: PC15
Procedure, shortened: as §1

PC26 = system: PC26
Procedure, shortened: as §1

PC49 = system: PC49
Procedure, shortened: as §1

SC27B = system: SC27B
Procedure, shortened: as §1

TAB109 = system: TAB109
Procedure, shortened: as §1

TAB113 = system: TAB113
Procedure, shortened: as §1

Measured: Potency

CC[C@@]1(c2ccccc2)NC(=O)N(C)C1=O
inactive: DIV14 | DIV17 | DIV30 | Dd2 | ECU | FAB9 | GB4 | HB3 | ICS | JCK | N140 | P93_24 | P94_40 | PAD | PC15 | PC26 | PC49 | SC27B | TAB109 | TAB113

C[C@@H]1CN(c2c(F)c(F)c3c(=O)c(C(=O)O)cn(C4CC4)c3c2F)C[C@H](C)N1
inactive: DIV14 | DIV17 | DIV30 | Dd2 | ECU | FAB9 | GB4 | HB3 | ICS | JCK | N140 | P93_24 | P94_40 | PAD | PC15 | PC26 | PC49 | SC27B | TAB109 | TAB113

CCCCCCCCCCCCOS(=O)(=O)O
inactive: DIV14 | DIV17 | DIV30 | Dd2 | ECU | FAB9 | GB4 | HB3 | ICS | JCK | N140 | P93_24 | P94_40 | PAD | PC15 | PC26 | PC49 | SC27B | TAB109 | TAB113

Cn1c(=O)c2c(ncn2CC2OCCO2)n(C)c1=O
inactive: DIV14 | DIV17 | DIV30 | Dd2 | ECU | FAB9 | GB4 | HB3 | ICS | JCK | N140 | P93_24 | P94_40 | PAD | PC15 | PC26 | PC49 | SC27B | TAB109 | TAB113

NCCNCCNCCNCCN
inactive: DIV14 | DIV17 | DIV30 | Dd2 | ECU | FAB9 | GB4 | HB3 | ICS | JCK | N140 | P93_24 | P94_40 | PAD | PC15 | PC26 | PC49 | SC27B | TAB109 | TAB113

Cc1cccc(Nc2cc(Cl)nc(SCC(=O)O)n2)c1C
inactive: DIV14 | DIV17 | DIV30 | Dd2 | ECU | FAB9 | GB4 | HB3 | ICS | JCK | N140 | P93_24 | P94_40 | PAD | PC15 | PC26 | PC49 | SC27B | TAB109 | TAB113

NC(=O)NNc1ccccc1
inactive: DIV14 | DIV17 | DIV30 | Dd2 | ECU | FAB9 | GB4 | HB3 | ICS | JCK | N140 | P93_24 | P94_40 | PAD | PC15 | PC26 | PC49 | SC27B | TAB109 | TAB113

CCOc1ccc2ccccc2c1C(=O)N[C@@H]1C(=O)N2[C@@H]1SC(C)(C)[C@@H]2C(=O)O
inactive: DIV14 | DIV17 | DIV30 | Dd2 | ECU | FAB9 | GB4 | HB3 | ICS | JCK | N140 | P93_24 | P94_40 | PAD | PC15 | PC26 | PC49 | SC27B | TAB109 | TAB113

CCCCCCCCCCCCCCCC(=O)NCCO
inactive: DIV14 | DIV17 | DIV30 | Dd2 | ECU | FAB9 | GB4 | HB3 | ICS | JCK | N140 | P93_24 | P94_40 | PAD | PC15 | PC26 | PC49 | SC27B | TAB109 | TAB113

C#CCN(C)Cc1ccccc1
inactive: DIV14 | DIV17 | DIV30 | Dd2 | ECU | FAB9 | GB4 | HB3 | ICS | JCK | N140 | P93_24 | P94_40 | PAD | PC15 | PC26 | PC49 | SC27B | TAB109 | TAB113

CC(=O)NC(Cc1ccccc1)C(=O)O (stereo not given)
inactive: DIV14 | DIV17 | DIV30 | Dd2 | ECU | FAB9 | GB4 | HB3 | ICS | JCK | N140 | P93_24 | P94_40 | PAD | PC15 | PC26 | PC49 | SC27B | TAB109 | TAB113

NC(CSCC(=O)O)C(=O)O (stereo not given)
inactive: DIV14 | DIV17 | DIV30 | Dd2 | ECU | FAB9 | GB4 | HB3 | ICS | JCK | N140 | P93_24 | P94_40 | PAD | PC15 | PC26 | PC49 | SC27B | TAB109 | TAB113

COc1ccc(S(=O)(=O)Nc2nnc(CC(C)C)s2)cc1
inactive: DIV14 | DIV17 | DIV30 | Dd2 | ECU | FAB9 | GB4 | HB3 | ICS | JCK | N140 | P93_24 | P94_40 | PAD | PC15 | PC26 | PC49 | SC27B | TAB109 | TAB113
